Experimental data as given in the supplement of paper PMC10338343.
± gives the standard deviation.

System: MILI (PIWIL2) piRISC loaded with L1MC piRNA (26 nt)
Assay: pre-steady-state target cleavage rate (min^-1); guide: L1MC piRNA 5'p-UAACUAAAUACUAUGCAAGCUGUAGG; MIWI and MILI are mouse PIWI proteins and EfPiwi is from a freshwater sponge; tags in brackets are library labels; higher = faster piRNA-guided slicing of the target
How it was run: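 With or without 500 nM GTSF1 partner protein, 1 nM active affinity-purified piRISC carrying one synthetic guide was mixed with 0.1 nM transcribed, DNA-blocked target RNA library in HEPES–potassium acetate buffer at 33 °C for 0–8 or 0–960 min. Uncleaved targets were sequenced and normalised to depth and to weakly complementary targets, three trials were pooled, and k3 was capped at 0.0001 min^-1. The pre-steady-state cleavage rate came from a burst-and-steady-state fit.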

[1] = auxiliary factor: 500 nM mouse GTSF1
[2] = auxiliary factor: none (no GTSF1)

Sequence	pre-steady-state target cleavage rate [1]	pre-steady-state target cleavage rate [2]
UCCUGGAUCUAGCUUGCAUAGUAUUUAGUUA	0.193 ± 0.021	0.00722 ± 0.0025
UCCUGGAACUCGUUGCAUAGUAUUUAGUAA	0.165 ± 0.021	0.00378 ± 0.002
UCCUGGAUGAGCUUGCUAAGUAUUUAGUUA	0.0294 ± 0.0061	0.00602 ± 0.0023
UCCUGGAUGUCCUUGCAUUGUUUUUAGUUA	0.00791 ± 0.0055	0.00421 ± 0.0023
UCCUGGUACAGGUUGCAUAGUAUUUACAAA	0.0239 ± 0.011	0.00315 ± 0.003
UCCUGGAUGUCCAUGCAUAGUAUUUAGUUA	0.0603 ± 0.016	0.00432 ± 0.0026
UCCUGGAUCAGGAAGCAUAGUAUUUAGUUA	0.0634 ± 0.0094	0.00311 ± 0.0023
UCCUGGAUGUGCUAGCUUAGUAUUUAGUUA	0.0596 ± 0.0098	0.00453 ± 0.0023
UCCUGGAUCAGCUUGCAUAGUAGUUUAGUUA	0.216 ± 0.02	0.00969 ± 0.0027
UCCUGGAUGUGCAUGCAAAGUAUUUAGUUA	0.0175 ± 0.0048	0.00933 ± 0.0024
UCCUGGAUGACCUUGCUUAGUAUUUAGUUA	0.114 ± 0.019	0.00599 ± 0.0028
UCCUGGAUCAGCUUGCUAAGUAUUUAGUUA	0.0871 ± 0.012	0.0065 ± 0.0021
UCCUGGAUGUCGUUGCAAAGUAUUUAGUAA	0.0183 ± 0.0061	0.00357 ± 0.0021
UCCUGGAACAGCUUGCAUAGUAUCUAGUUA	0.213 ± 0.03	0.00512 ± 0.0024
UCCUCCUACAGCUUGCAUUGUAAUUAGUUA	0.166 ± 0.013	0.00423 ± 0.0019
UCCUGGAUGUCCUUGGUUAGUAUUUAGUUA	0.0867 ± 0.022	0.00681 ± 0.0022
UCCUGGAUGAGGUUGCAUAGUAUAUAGUUA	0.163 ± 0.04	0.00623 ± 0.0021
UCCUCCUACAGCUUGCUAGUAUUUAGUUA	0.037 ± 0.013	0.00462 ± 0.0021
UCCUGGAUCAGCUUGCAUAGAUAUUUAGUUA	0.0135 ± 0.004	0.00307 ± 0.0026
UCCUGGAUGUCCUUGCAUUGUAUUUAGUUA	0.0543 ± 0.012	0.00683 ± 0.002
UCCUGGAUGUGGUUGCAUAGUAUUAAGUUA	0.171 ± 0.048	0.00678 ± 0.0029
UCCUGGAUGAGCAUGCAUAGUAUUUACUUA	0.122 ± 0.029	0.00352 ± 0.0028

Sequence	pre-steady-state target cleavage rate [1]	pre-steady-state target cleavage rate [2]
UCCUGGAACAGCUAGCAUUGUAUUUAGUUA	0.164 ± 0.013	0.0074 ± 0.0021
UCCUCCUACAGCUUGGAUAGUAUUUAGUUA	0.294 ± 0.017	0.0109 ± 0.003
UCCUGGAUGUCCUUGCAAAGUUUUUAGUUA	0.0117 ± 0.0048	0.00553 ± 0.0019
UCCUGGAUGUGCUACCAUAGUAUUUAGUUA	0.0577 ± 0.0094	0.0039 ± 0.0022
UCCUGGAUGUCGAAGCAUAGUAUAUAGUUA	0.0508 ± 0.015	0.00342 ± 0.0022
UCCUCCUACGGCUUGCAUAGUAUUUAGUUA	0.298 ± 0.018	0.0137 ± 0.004
UCCUGGAUGUCGUUGCAUAGUAUUUAGUA	0.148 ± 0.022	0.00424 ± 0.0026
UCCUGGUACAGCUUGCAUAGUAUUUAGUCA	0.159 ± 0.032	0.00633 ± 0.0029
UCCUGGAUGAGCUUGCUUAGUAUAUAGUUA	0.103 ± 0.02	0.00937 ± 0.0029
UCCUGGAUGUCCUUGCAUAGUAAUUUAGUUA	0.0401 ± 0.013	0.00555 ± 0.0026
UCCUGGUAGACCUUGCAUAGUAUUUAGUUA	0.221 ± 0.022	0.00488 ± 0.0036
UCCUGGUACAGCUUGGAUAGUAUUAAGUUA	0.174 ± 0.038	0.00474 ± 0.0033
UCCUGGAUGUGCUUGCAUACAAUUUAGUUA	0.00405 ± 0.0039	0.0028 ± 0.0024
UCCUGGAUGUCCAAGCAUAGUAUUUAGUAA	0.0187 ± 0.0069	0.00309 ± 0.0027
UCCUGGUACAGCUUGCAUAUAUUUAGUUA	0.035 ± 0.011	0.00493 ± 0.0024
UCCUGGAUGUCCUUGGAUAGUAAUUAGUUA	0.411 ± 0.1	0.00325 ± 0.0027
UCCUGGAUGAGGAAGCAUAGUAUUUAGUUA	0.0519 ± 0.012	0.00494 ± 0.0027
UCCUGGUACAGGUUGCAUAGUUUUUAGUUA	0.039 ± 0.011	0.00732 ± 0.0043
UCCUGGUACAGCUUCGAUAGUAUUUAGUAA	0.26 ± 0.046	0.00305 ± 0.0029
UCCUGGAUGUCGUUGCAUAGUAUUUAGUUG [g2:g18:cont:t1G]	0.1 ± 0.016	0.00688 ± 0.003
UCCUGGAUGUGGUUGGAUAGUAUUUAGUUA	0.109 ± 0.019	0.00858 ± 0.0028
UCCUCCUACUAGCUUGCAUAGUAUUUAGUUA	0.13 ± 0.013	0.00589 ± 0.002

Sequence	pre-steady-state target cleavage rate [1]	pre-steady-state target cleavage rate [2]
UCCUCCUACAGCUUGCAUGGUAUUUAGUUA	0.413 ± 0.019	0.00982 ± 0.003
UCCUGGAUGUGCAUGCAUACUAUUUAGUUA	0.0253 ± 0.0066	0.00586 ± 0.0023
UCCUCCUUCAGCUUGCAUAGUAUUUAGUUA	0.297 ± 0.019	0.0116 ± 0.0026
UCCUGGAACAGCAACCAUAGUAUUUAGUUA	0.152 ± 0.018	0.00431 ± 0.0018
UCCUGGAUGUCGUUGCAUAGUAUGUUAGUUA	0.203 ± 0.042	0.00861 ± 0.0031
UCCUGGAACAGGUUGCAUACUAUUUAGUUA	0.0491 ± 0.0087	0.00363 ± 0.002
UCCUGGAUGAGCUUGGUUAGUAUUUAGUAA	0.175 ± 0.027	0.0063 ± 0.0023
UCCUGGUACUGCUUGCAUACUAUUUAGUUA	0.0502 ± 0.015	0.00418 ± 0.0039
UCCUGGAUGUCCUUGCAUAGUAUUCAGUUA	0.0755 ± 0.018	0.00338 ± 0.0028
UCCUGGAUGUCGUUGCACAGUAUUUAGUUA	0.0899 ± 0.011	0.00642 ± 0.0028
UCCUCCUACAGCUUGCAAAGUUUUUAGUUA	0.0169 ± 0.0064	0.00334 ± 0.0023
UCCUGGAUGAGCUUGCUAGUAUUUAGUUA	0.00709 ± 0.0035	0.00421 ± 0.0027
UCCUGGAUCAGCUAGCAUAGUAUUUAGAUA	0.0957 ± 0.019	0.00275 ± 0.0026
UCCUGGAUGUCGUUGCUUAGUAUUUUGUUA	0.0541 ± 0.016	0.00381 ± 0.0029
UCCUGGUACAGCUUGCAUAGUAUUUAGGUUA	0.163 ± 0.044	0.00633 ± 0.0032
UCCUGGAUGUGCUUGCUUACUAUUUAGUUA	0.0117 ± 0.005	0.00477 ± 0.0024
UCCUGGAUGAGCUUGGUAAGUAUUUAGUUA	0.009 ± 0.0036	0.00405 ± 0.0023
UCCUGGAUGUCGUUGCAGAGUAUUUAGUUA	0.0117 ± 0.0043	0.0038 ± 0.0022
UCCUGGAACUGCUUGCAUAGUAUUAAGUUA	0.173 ± 0.022	0.00346 ± 0.0024
UCCUGGAUGUCGAUGCAUAGUAGUUAGUUA	0.0193 ± 0.005	0.00415 ± 0.0021
UCCUGGUACAGCUUGCAUAGUAUUUCAGUUA	0.21 ± 0.078	0.00397 ± 0.0039
